The values below come from PubChem BioAssay AID602 (SRMLSC, 2007).

Screen size: about 85,000 compounds; about 35 (0.04%) were called active.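 The calls were made as follows: active = viability drop by adding the cancer drug above about 55%, with treated viability meeting a 40% cutoff (limit read from the data); inactive = the rest, inconclusive results apart.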 Only a selection was taken, and actives are over-represented in it overall.

Broadly, the viability is a read-out of living cells in per cent, often relative to untreated cells.

The experiment can be described thus: reversal of MRP1-mediated doxorubicin resistance, primary screen, H69AR cells, doxorubicin co-treatment (AID 602).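 As to differential viability (reversal): larger differential means the compound sensitizes cells more to doxorubicin.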 The conditions noted are these: CellTiter-Glo, 72 h, at 10 µM; for differential viability (reversal): stronger effect = higher value. A general note: ATP-based viability assays read luminescence as a measure of living cells.
[1] abbreviates: H69AR cells + 2 uM doxorubicin, measured here: viability with 2 uM doxorubicin, stronger effect = lower value.
Where [2] appears, read: H69AR cells, measured here: cytotoxicity without doxorubicin.

Take `COc1ccc(Cl)cc1C(=O)NCc1cn(C)nc1C`: the differential viability (reversal) (H69AR cells + 2 uM doxorubicin) is 5.94% (inactive). Moreover, the viability under setting [1] came to 80.2% and the viability under setting [2] is 86.1%.

For the compound `CC1(C)COC(c2cccn2Cc2ccccc2Cl)=N1`, for the setting “H69AR cells + 2 uM doxorubicin”, the differential viability (reversal) is 13.1% (inactive). Besides, the viability runs as follows: under setting [1], 90.7%; under setting [2], 104%.

As to `Cc1cccn2c(=O)c(/C=C(\C#N)S(=O)(=O)c3ccc(Cl)cc3)c(N3CCC(C(N)=O)CC3)nc12`, where the note is “H69AR cells + 2 uM doxorubicin”, the differential viability (reversal) was -6.85% (inactive). Besides, the viability was 89% under setting [1] and 82.2% under setting [2].

With `O=S(=O)(Nc1ccc(Oc2ncccn2)c(Cl)c1)c1ccc(F)cc1`, under “H69AR cells + 2 uM doxorubicin”, the differential viability (reversal) was 4.78% (inactive). For the same compound, the viability amounted to 88.8% under setting [1] and 93.6% under setting [2].

For `CC(C)NC(=O)CSc1ccccc1C(=O)NCc1ccc2c(c1)OCO2`, for the setting “H69AR cells + 2 uM doxorubicin”, the differential viability (reversal) is 5% (inactive). In addition, the viability under setting [1] came out at 91.7% and the viability under setting [2] worked out at 96.7%.

Regarding `COc1cccc(OCc2cc(/C=N/NC(=O)c3nc(Cl)c(Cl)c(N)c3Cl)ccc2OC)c1`, the differential viability (reversal) (H69AR cells + 2 uM doxorubicin) was -32.4% (inactive). Also, the viability under setting [1] was found to be 52.1% and the viability under setting [2] came to 19.7%.

Take `CCN(CC(=O)Nc1ccccc1OC)C(=O)Cn1cnc2ccccc2c1=O`: where the note is “H69AR cells + 2 uM doxorubicin”, the differential viability (reversal) is 8.46% (inactive). Also, the viability is 84.2% under setting [1] and 92.7% under setting [2].

On to `CCCC1NC(=O)NC(C)=C1C(=O)OCC` (stereo unspecified), for which the differential viability (reversal) (H69AR cells + 2 uM doxorubicin) is 2.9% (inactive). The viability was determined as 96.9% under setting [1] and 99.8% under setting [2].

Take `C=CCc1ccc(OCCOc2cccc(/C=N/n3cnnc3)c2)c(OC)c1`: the differential viability (reversal) (H69AR cells + 2 uM doxorubicin) was 9.09% (inactive). In addition, the viability under setting [1] was 71.3% and the viability under setting [2] was determined as 80.3%.

Take `CCn1c(-c2ccoc2C)n[nH]c1=S`: the differential viability (reversal) (H69AR cells + 2 uM doxorubicin) is 3.26% (inactive). The viability was 86.2% under setting [1] and 89.5% under setting [2].

With `COC(=O)CSc1snnc1-c1ccc(Cl)c(Cl)c1`, the differential viability (reversal) (H69AR cells + 2 uM doxorubicin) is 8.05% (inactive). Further, the viability by setting is: under setting [1], 89.3%; under setting [2], 97.3%.

Regarding `CCn1nccc1C(=O)Nc1ccc(Cl)c(Cl)c1`, the differential viability (reversal) (H69AR cells + 2 uM doxorubicin) is 8.65% (inactive). The viability under setting [1] is 68.4% and the viability under setting [2] was determined as 77%.

Consider `Cc1ccc(-n2c(SCC(=O)NCc3ccc4c(c3)OCO4)nnc2-c2cccnc2)c(C)c1`, for which, where the note is “H69AR cells + 2 uM doxorubicin”, the differential viability (reversal) was -22.4% (inactive). Moreover, the viability under setting [1] stood at 57.5% and the viability under setting [2] is 35.1%.

`CCCOn1c(-n2nc(C)cc2C)nc2ccccc2c1=O`: the differential viability (reversal) (H69AR cells + 2 uM doxorubicin) is 4.29% (inactive). The viability was determined as 89.5% under setting [1] and 93.8% under setting [2].

Regarding `CCOC(=O)/C(C#N)=C\c1c(C)cc(C)c(COC(C)=O)c1C`, under “H69AR cells + 2 uM doxorubicin”, the differential viability (reversal) was 5.79% (inactive). Besides, the viability is, setting by setting: under setting [1], 89.3%; under setting [2], 95.1%.

Turning to `CCOC(=O)Cc1csc(NC(=O)CSc2nnc(-c3cccnc3)n2Cc2ccco2)n1`, the differential viability (reversal) (H69AR cells + 2 uM doxorubicin) was 14.6% (inactive). The viability worked out at 85.7% under setting [1] and 100% under setting [2].

On to `Cc1nnc(OCC(=O)NCCC2=CCCCC2)c2ccccc12`, for which, for the setting “H69AR cells + 2 uM doxorubicin”, the differential viability (reversal) was -0.56% (inactive). For the same compound, the viability was 101% under setting [1] and 101% under setting [2].

In the case of `COc1ccc(CNC(=O)CCn2cccc2)cc1`, the differential viability (reversal) (H69AR cells + 2 uM doxorubicin) was -1.19% (inactive). For the same compound, the viability is, setting by setting: under setting [1], 100%; under setting [2], 98.9%.

Take `Cc1ccccc1N1CCN(CCCOc2ccc3c(C)cc(=O)oc3c2)CC1`: the differential viability (reversal) (H69AR cells + 2 uM doxorubicin) was -14.1% (inactive). Besides, the viability was found to be 72.8% under setting [1] and 58.7% under setting [2].

As for `O=C(NCCOc1ccccc1)c1ccccc1`, under “H69AR cells + 2 uM doxorubicin”, the differential viability (reversal) was -3.69% (inactive). Further, the viability by setting is: under setting [1], 95.1%; under setting [2], 91.4%.

With `Cc1ccc(-n2c(=O)c(C#N)cc3c(=O)n4ccccc4nc32)cc1C`, where the note is “H69AR cells + 2 uM doxorubicin”, the differential viability (reversal) was -12.1% (inactive). For the same compound, the viability reads like this: under setting [1], 87.2%; under setting [2], 75.1%.

`CCOC(=O)C1C(=O)NCC1c1ccccc1` (stereo unspecified): the differential viability (reversal) (H69AR cells + 2 uM doxorubicin) was 1.49% (inactive). Moreover, the viability runs as follows: under setting [1], 98.4%; under setting [2], 99.9%.

With `Cc1cc(C(=O)Nc2ccccc2N2CCOCC2)c2ccccc2n1`, the differential viability (reversal) (H69AR cells + 2 uM doxorubicin) is -7.84% (inactive). Further, the viability runs as follows: under setting [1], 75.7%; under setting [2], 67.9%.

As for `O=C(CCS(=O)(=O)c1cccc2nsnc12)N1CCN(c2ccccc2F)CC1`, the differential viability (reversal) (H69AR cells + 2 uM doxorubicin) was 10.9% (inactive). The viability under setting [1] amounted to 80% and the viability under setting [2] was 91%.

With `O=C(/C=C/NNC(=O)c1cccc(Br)c1)c1ccccc1`, the differential viability (reversal) (H69AR cells + 2 uM doxorubicin) is -16.9% (inactive). Further, the viability is, setting by setting: under setting [1], 78.5%; under setting [2], 61.5%.

Regarding `CCOc1ccc(N=Cc2c(O)n(-c3cccc(C)n3)c(=O)c3ccccc23)cc1`, the differential viability (reversal) (H69AR cells + 2 uM doxorubicin) was 10.8% (inactive). Further, the viability reads like this: under setting [1], 80.7%; under setting [2], 91.4%.

Turning to `Cn1c(=O)c2c(SCC(=O)N3CCOCC3)nc(C3CC3)nc2n(C)c1=O`, the differential viability (reversal) (H69AR cells + 2 uM doxorubicin) is -2.72% (inactive). Moreover, the viability by setting is: under setting [1], 84.5%; under setting [2], 81.8%.

As for `Nc1ccc(-n2nncc2-c2ccco2)cc1`, under “H69AR cells + 2 uM doxorubicin”, the differential viability (reversal) is 59.2% (active). In addition, the viability under setting [1] came out at 39.6% and the viability under setting [2] amounted to 98.8%.

`Cc1ccc(S(=O)(=O)NCC(=O)N2CCN(c3ccccn3)CC2)cc1`: the differential viability (reversal) (H69AR cells + 2 uM doxorubicin) was 14.2% (inactive). Further, the viability worked out at 87.1% under setting [1] and 101% under setting [2].

Consider `Cc1cc2nnc(SCC(=O)N3CCN(c4ccccc4)CC3)n2c(N)n1`, for which the differential viability (reversal) (H69AR cells + 2 uM doxorubicin) was -1.47% (inactive). Besides, the viability under setting [1] was found to be 65.8% and the viability under setting [2] was 64.4%.

For `CCOC(=O)C1=C(CSc2nnnn2C)N(C)C(=O)NC1c1ccccc1` (stereo unspecified), the differential viability (reversal) (H69AR cells + 2 uM doxorubicin) is 12.1% (inactive). Moreover, the viability under setting [1] is 81% and the viability under setting [2] came out at 93.1%.

For the compound `CCN(CC)CCn1c(=S)[nH]c2ncccc2c1=O`, under “H69AR cells + 2 uM doxorubicin”, the differential viability (reversal) was 12.4% (inactive). The viability by setting is: under setting [1], 88.8%; under setting [2], 101%.

As for `O=C(CN1CCCCCC1)N1c2ccccc2Sc2ccc(C(F)(F)F)cc21`, under “H69AR cells + 2 uM doxorubicin”, the differential viability (reversal) was -13.5% (inactive). Further, the viability was 50.3% under setting [1] and 36.8% under setting [2].

Take `CC1(C)OC(=O)N2CCc3ccccc3C21C` (stereo unspecified): the differential viability (reversal) (H69AR cells + 2 uM doxorubicin) is 3.59% (inactive). Also, the viability was 88% under setting [1] and 91.6% under setting [2].

Consider `Cc1ccc(NC(=S)NC(NC(=O)Cc2cccc3ccccc23)C(Cl)(Cl)Cl)cc1` (stereo unspecified), for which, for the setting “H69AR cells + 2 uM doxorubicin”, the differential viability (reversal) was 0.19% (inactive). In addition, the viability runs as follows: under setting [1], 0.8%; under setting [2], 0.99%.

In the case of `CCOc1c(Br)cc(/C=C2\C(=O)N(CCC#N)N=C2C)cc1OC`, the differential viability (reversal) (H69AR cells + 2 uM doxorubicin) was -46.8% (inactive). Also, the viability stood at 73% under setting [1] and 26.2% under setting [2].

`CCSc1ccccc1C(=O)NCc1ccc(OC)cc1`: the differential viability (reversal) (H69AR cells + 2 uM doxorubicin) was 7.76% (inactive). Besides, the viability is, setting by setting: under setting [1], 84.9%; under setting [2], 92.6%.
